# In publication PMC8384837, “Expanding the binding specificity for RNA recognition by a PUF domain”:
# Experiments:
# Assay in all cases: yeast three-hybrid, YBZ-1, SC-Leu-His + 0.5 mM 3-AT, 4 days
# Conditions in all cases: tags: N-Gal4 AD-HA kept; label: inside an RPR1-promoter hybrid RNA with tandem MS2 sites; ssRNA
# PUM1 PUF domain R7-QTR = PUM1 PUF domain R7-QTR (Homo sapiens, UniProt Q14671 828-1176, S1079Q;N1080T;E1083R)
# How it was run: (§1)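 A centromeric plasmid in strain YBZ-1 co-expressed Pumilio-1 PUF domain libraries, randomized at the three base-contacting residues of each repeat, with matching RNA elements; the strain carries a LexA–MS2 coat fusion and a HIS3 reporter. After four days on SC-Leu (input) or SC-Leu-His + 0.5 mM 3-AT (selection), the repeat regions were PCR-amplified and Illumina-sequenced. The interaction score is the log change in variant frequency from input to selection, using log2 and a pseudocount of 1 where absent.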
# PUM1 PUF domain R7-RGY = PUM1 PUF domain R7-RGY (Homo sapiens, UniProt Q14671 828-1176, S1079R;N1080G;E1083Y)
# How it was run: as §1
# PUM1 PUF domain R5-SVG = PUM1 PUF domain R5-SVG (Homo sapiens, UniProt Q14671 828-1176, C1007S;R1008V;Q1011G)
# How it was run: as §1
# PUM1 PUF domain R8-RWG = PUM1 PUF domain R8-RWG (Homo sapiens, UniProt Q14671 828-1176, N1122R;Y1123W;Q1126G)
# How it was run: as §1
# PUM1 PUF domain R8-CHP = PUM1 PUF domain R8-CHP (Homo sapiens, UniProt Q14671 828-1176, N1122C;Y1123H;Q1126P)
# How it was run: as §1
# PUM1 PUF domain R8-RQR = PUM1 PUF domain R8-RQR (Homo sapiens, UniProt Q14671 828-1176, N1122R;Y1123Q;Q1126R)
# How it was run: as §1
# PUM1 PUF domain R8-AWK = PUM1 PUF domain R8-AWK (Homo sapiens, UniProt Q14671 828-1176, N1122A;Y1123W;Q1126K)
# How it was run: as §1
# PUM1 PUF domain R2-LWS = PUM1 PUF domain R2-LWS (Homo sapiens, UniProt Q14671 828-1176, N899L;Y900W;Q903S)
# How it was run: as §1
# PUM1 PUF domain R4-ERC = PUM1 PUF domain R4-ERC (Homo sapiens, UniProt Q14671 828-1176, N971E;H972R;Q975C)
# How it was run: as §1
# PUM1 PUF domain R3-CPG = PUM1 PUF domain R3-CPG (Homo sapiens, UniProt Q14671 828-1176, R936P;Q939G)
# How it was run: as §1
# PUM1 PUF domain R6-GYQ = molecular target: T1, PUM1 PUF domain R6-GYQ (Homo sapiens, UniProt Q14671 828-1176, N1043G)
# T1 sequence: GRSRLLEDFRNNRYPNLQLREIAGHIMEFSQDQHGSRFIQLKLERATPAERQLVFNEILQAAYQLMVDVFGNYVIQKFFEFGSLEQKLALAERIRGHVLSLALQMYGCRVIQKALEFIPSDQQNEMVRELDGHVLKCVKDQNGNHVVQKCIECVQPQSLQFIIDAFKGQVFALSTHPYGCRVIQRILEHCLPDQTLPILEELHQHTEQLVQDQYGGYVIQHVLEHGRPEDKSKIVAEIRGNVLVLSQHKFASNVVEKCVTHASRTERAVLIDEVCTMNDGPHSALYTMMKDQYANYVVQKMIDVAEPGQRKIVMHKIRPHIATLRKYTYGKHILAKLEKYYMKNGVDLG
# How it was run: as §1
# PUM1 PUF domain R1-TVR = PUM1 PUF domain R1-TVR (Homo sapiens, UniProt Q14671 828-1176, S863T;R864V;Q867R)
# How it was run: as §1
# PUM1 PUF domain R1-RWS = PUM1 PUF domain R1-RWS (Homo sapiens, UniProt Q14671 828-1176, S863R;R864W;Q867S)
# Chain of PUM1 PUF domain R1-RWS (Q14671 828-1176 S863R/R864W/Q867S): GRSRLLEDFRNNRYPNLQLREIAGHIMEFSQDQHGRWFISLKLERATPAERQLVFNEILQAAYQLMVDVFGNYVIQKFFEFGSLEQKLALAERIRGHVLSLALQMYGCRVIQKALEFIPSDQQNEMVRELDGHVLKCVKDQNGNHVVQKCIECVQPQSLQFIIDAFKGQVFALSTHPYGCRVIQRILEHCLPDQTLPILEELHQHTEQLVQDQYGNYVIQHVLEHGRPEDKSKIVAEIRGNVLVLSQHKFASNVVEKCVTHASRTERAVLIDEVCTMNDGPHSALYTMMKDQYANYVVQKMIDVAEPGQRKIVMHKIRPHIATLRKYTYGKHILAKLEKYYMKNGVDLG
# How it was run: as §1
# PUM1 PUF domain R1-MGR = PUM1 PUF domain R1-MGR (Homo sapiens, UniProt Q14671 828-1176, S863M;R864G;Q867R)
# How it was run: as §1
# PUM1 PUF domain R1-RGT = PUM1 PUF domain R1-RGT (Homo sapiens, UniProt Q14671 828-1176, S863R;R864G;Q867T)
# Chain of PUM1 PUF domain R1-RGT (Q14671 828-1176 S863R/R864G/Q867T): as the sequence (Q14671 828-1176 S863R/R864W/Q867S) above, with W37G, S40T counted along it
# How it was run: as §1
# PUM1 PUF domain R3-LSV = PUM1 PUF domain R3-LSV (Homo sapiens, UniProt Q14671 828-1176, C935L;R936S;Q939V)
# How it was run: as §1
# PUM1 PUF domain R1-KFR = PUM1 PUF domain R1-KFR (Homo sapiens, UniProt Q14671 828-1176, S863K;R864F;Q867R)
# How it was run: as §1
# PUM1 PUF domain R3-LWN = PUM1 PUF domain R3-LWN (Homo sapiens, UniProt Q14671 828-1176, C935L;R936W;Q939N)
# How it was run: as §1
# PUM1 PUF domain R5-RNE = PUM1 PUF domain R5-RNE (Homo sapiens, UniProt Q14671 828-1176, C1007R;R1008N;Q1011E)
# How it was run: as §1
# PUM1 PUF domain R5-RGG = PUM1 PUF domain R5-RGG (Homo sapiens, UniProt Q14671 828-1176, C1007R;R1008G;Q1011G)
# How it was run: as §1
sequence,measurement,setting,value
GGCUAGAACUAGUGGAUCCCCCGGCGCCCGGCGGCUCGAGCCCGGGUAAGUUUAAAUAGUCUGCAUGCCGCCGGGCGCCAUGCCUGCAGGUCGACUCUAGAAAACAUG,binding signal,PUM1 PUF domain R7-QTR,2.39 log2 enrichment (interaction score)
same,binding signal,PUM1 PUF domain R7-RGY,2.43 log2 enrichment (interaction score)
GGCUAGAACUAGUGGAUCCCCCGGCGCCCGGCGGCUCGAGCCCGGGUAAGUGUGAAUAGUCUGCAUGCCGCCGGGCGCCAUGCCUGCAGGUCGACUCUAGAAAACAUG,binding signal,PUM1 PUF domain R5-SVG,2.82 log2 enrichment (interaction score)
GGCUAGAACUAGUGGAUCCCCCGGCGCCCGGCGGCUCGAGCCCGGGUAAGCGUAAAUAGUCUGCAUGCCGCCGGGCGCCAUGCCUGCAGGUCGACUCUAGAAAACAUG,binding signal,PUM1 PUF domain R8-RWG,6.94 log2 enrichment (interaction score)
same,binding signal,PUM1 PUF domain R8-CHP,2.6 log2 enrichment (interaction score)
same,binding signal,PUM1 PUF domain R8-RQR,3.05 log2 enrichment (interaction score)
same,binding signal,PUM1 PUF domain R8-AWK,4.69 log2 enrichment (interaction score)
GGCUAGAACUAGUGGAUCCCCCGGCGCCCGGCGGCUCGAGCCCGGGUAAGUGUAAAUAGUCUGCAUGCCGCCGGGCGCCAUGCCUGCAGGUCGACUCUAGAAAACAUG,binding signal,PUM1 PUF domain R2-LWS,2.23 log2 enrichment (interaction score)
same,binding signal,PUM1 PUF domain R8-RWG,5.92 log2 enrichment (interaction score)
same,binding signal,PUM1 PUF domain R8-CHP,0.7 log2 enrichment (interaction score)
same,binding signal,PUM1 PUF domain R4-ERC,4.37 log2 enrichment (interaction score)
same,binding signal,PUM1 PUF domain R3-CPG,2.95 log2 enrichment (interaction score)
same,binding signal,PUM1 PUF domain R8-RQR,0.6 log2 enrichment (interaction score)
same,binding signal,PUM1 PUF domain R8-AWK,5.21 log2 enrichment (interaction score)
same,binding signal,PUM1 PUF domain R6-GYQ,3.62 log2 enrichment (interaction score)
GGCUAGAACUAGUGGAUCCCCCGGCGCCCGGCGGCUCGAGCCCGGGUAAGUGUAAAUCGUCUGCAUGCCGCCGGGCGCCAUGCCUGCAGGUCGACUCUAGAAAACAUG,binding signal,PUM1 PUF domain R1-TVR,3.55 log2 enrichment (interaction score)
same,binding signal,PUM1 PUF domain R1-RWS,2.83 log2 enrichment (interaction score)
same,binding signal,PUM1 PUF domain R1-MGR,1.49 log2 enrichment (interaction score)
same,binding signal,PUM1 PUF domain R1-RGT,5.04 log2 enrichment (interaction score)
GGCUAGAACUAGUGGAUCCCCCGGCGCCCGGCGGCUCGAGCCCGGGUAAGUGUACAUAGUCUGCAUGCCGCCGGGCGCCAUGCCUGCAGGUCGACUCUAGAAAACAUG,binding signal,PUM1 PUF domain R4-ERC,0.16 log2 enrichment (interaction score)
GGCUAGAACUAGUGGAUCCCCCGGCGCCCGGCGGCUCGAGCCCGGGUAAGUGUAAGUAGUCUGCAUGCCGCCGGGCGCCAUGCCUGCAGGUCGACUCUAGAAAACAUG,binding signal,PUM1 PUF domain R3-LSV,3.37 log2 enrichment (interaction score)
GGCUAGAACUAGUGGAUCCCCCGGCGCCCGGCGGCUCGAGCCCGGGUAAGUGUAAAUUGUCUGCAUGCCGCCGGGCGCCAUGCCUGCAGGUCGACUCUAGAAAACAUG,binding signal,PUM1 PUF domain R1-KFR,3.96 log2 enrichment (interaction score)
same,binding signal,PUM1 PUF domain R1-RWS,3.86 log2 enrichment (interaction score)
same,binding signal,PUM1 PUF domain R1-MGR,2.75 log2 enrichment (interaction score)
same,binding signal,PUM1 PUF domain R1-RGT,4.56 log2 enrichment (interaction score)
GGCUAGAACUAGUGGAUCCCCCGGCGCCCGGCGGCUCGAGCCCGGGUAAGUGUAAUUAGUCUGCAUGCCGCCGGGCGCCAUGCCUGCAGGUCGACUCUAGAAAACAUG,binding signal,PUM1 PUF domain R3-LSV,2.26 log2 enrichment (interaction score)
same,binding signal,PUM1 PUF domain R3-LWN,4 log2 enrichment (interaction score)
GGCUAGAACUAGUGGAUCCCCCGGCGCCCGGCGGCUCGAGCCCGGGUAAGUGUUAAUAGUCUGCAUGCCGCCGGGCGCCAUGCCUGCAGGUCGACUCUAGAAAACAUG,binding signal,PUM1 PUF domain R5-RNE,3.73 log2 enrichment (interaction score)
same,binding signal,PUM1 PUF domain R5-RGG,2.55 log2 enrichment (interaction score)
GGCUAGAACUAGUGGAUCCCCCGGCGCCCGGCGGCUCGAGCCCGGGUAAGUGUAAAGAGUCUGCAUGCCGCCGGGCGCCAUGCCUGCAGGUCGACUCUAGAAAACAUG,binding signal,PUM1 PUF domain R2-LWS,4.16 log2 enrichment (interaction score)
GGCUAGAACUAGUGGAUCCCCCGGCGCCCGGCGGCUCGAGCCCGGGUAAGUGUAAAUGGUCUGCAUGCCGCCGGGCGCCAUGCCUGCAGGUCGACUCUAGAAAACAUG,binding signal,PUM1 PUF domain R1-RWS,1.65 log2 enrichment (interaction score)
same,binding signal,PUM1 PUF domain R1-RGT,1.3 log2 enrichment (interaction score)
GGCUAGAACUAGUGGAUCCCCCGGCGCCCGGCGGCUCGAGCCCGGGUAAGUGUAAAAAGUCUGCAUGCCGCCGGGCGCCAUGCCUGCAGGUCGACUCUAGAAAACAUG,binding signal,PUM1 PUF domain R2-LWS,7.72 log2 enrichment (interaction score)
GGCUAGAACUAGUGGAUCCCCCGGCGCCCGGCGGCUCGAGCCCGGGUAAGUGUCAAUAGUCUGCAUGCCGCCGGGCGCCAUGCCUGCAGGUCGACUCUAGAAAACAUG,binding signal,PUM1 PUF domain R5-RNE,2.14 log2 enrichment (interaction score)
same,binding signal,PUM1 PUF domain R5-RGG,2.8 log2 enrichment (interaction score)
